# From paper PMC7862700, “An all-to-all approach to the identification of sequence-specific readers for epigenetic DNA modifications on cytosine”
# Experiments:
# Experiment in all cases: DAPPL (digital affinity profiling via proximity ligation, sequencing); 10 mM Tris-HCl pH 7.5, 50 mM NaCl, 1 mM DTT, 4% glycerol, room temperature, 30 min; GST-TFs on glutathione beads, 16-mer random dsDNA library, 0.1% formaldehyde crosslink after washing; high values mean tight binding
# FEV = molecular target: T1, FEV (Homo sapiens, UniProt Q99581 1-238); settings: protein: recombinant; tags: N-terminal GST; dsDNA, one strand shown
# T1 sequence: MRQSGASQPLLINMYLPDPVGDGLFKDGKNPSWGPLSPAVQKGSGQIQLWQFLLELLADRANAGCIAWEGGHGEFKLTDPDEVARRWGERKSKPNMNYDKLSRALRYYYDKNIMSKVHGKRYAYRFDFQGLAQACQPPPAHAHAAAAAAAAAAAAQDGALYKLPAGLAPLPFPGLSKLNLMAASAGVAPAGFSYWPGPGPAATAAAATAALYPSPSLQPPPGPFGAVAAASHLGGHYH
# Procedure, shortened: (§1)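 In yeast, human transcription factors were expressed with a GST fusion, then pulled down on glutathione beads and given DNA barcodes. Pooled with a tag-only sample, they were exposed to 200 nmole of a 16-mer random double-stranded DNA library (Tris/NaCl/DTT/glycerol buffer, room temperature, 30 min), washed, crosslinked with 0.1% formaldehyde, proximity-ligated using BsaI/T4 ligase for 1 h at 37 °C, PCR-amplified and read on an Illumina NextSeq500. Each hexamer's frequency of reads for a factor, divided by the matching frequency for the tag-only sample, gives the binding signal.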
# ETV5 = ETV5 (Homo sapiens, UniProt P41161 1-510); settings: protein: recombinant; tags: N-terminal GST; dsDNA, one strand shown
# Chain of ETV5 (P41161 whole entry): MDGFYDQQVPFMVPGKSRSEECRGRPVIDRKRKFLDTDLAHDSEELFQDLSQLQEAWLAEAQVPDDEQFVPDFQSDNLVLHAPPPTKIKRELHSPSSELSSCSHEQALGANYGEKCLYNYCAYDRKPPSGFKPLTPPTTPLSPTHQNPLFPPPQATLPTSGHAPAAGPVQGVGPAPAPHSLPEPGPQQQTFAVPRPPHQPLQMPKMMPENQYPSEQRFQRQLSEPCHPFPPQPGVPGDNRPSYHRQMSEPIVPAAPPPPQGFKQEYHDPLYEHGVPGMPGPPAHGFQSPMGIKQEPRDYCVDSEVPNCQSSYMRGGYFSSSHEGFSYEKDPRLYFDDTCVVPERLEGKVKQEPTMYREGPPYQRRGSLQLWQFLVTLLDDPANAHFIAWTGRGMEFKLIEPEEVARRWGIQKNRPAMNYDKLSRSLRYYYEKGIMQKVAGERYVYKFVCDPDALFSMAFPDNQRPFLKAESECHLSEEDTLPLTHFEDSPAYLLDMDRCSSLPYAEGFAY
# Procedure, shortened: as §1
# HSF1 = HSF1 (Homo sapiens, UniProt Q00613 1-529); settings: protein: recombinant; tags: N-terminal GST; chain copies: 3; dsDNA, one strand shown
# Chain of HSF1 (Q00613 whole entry): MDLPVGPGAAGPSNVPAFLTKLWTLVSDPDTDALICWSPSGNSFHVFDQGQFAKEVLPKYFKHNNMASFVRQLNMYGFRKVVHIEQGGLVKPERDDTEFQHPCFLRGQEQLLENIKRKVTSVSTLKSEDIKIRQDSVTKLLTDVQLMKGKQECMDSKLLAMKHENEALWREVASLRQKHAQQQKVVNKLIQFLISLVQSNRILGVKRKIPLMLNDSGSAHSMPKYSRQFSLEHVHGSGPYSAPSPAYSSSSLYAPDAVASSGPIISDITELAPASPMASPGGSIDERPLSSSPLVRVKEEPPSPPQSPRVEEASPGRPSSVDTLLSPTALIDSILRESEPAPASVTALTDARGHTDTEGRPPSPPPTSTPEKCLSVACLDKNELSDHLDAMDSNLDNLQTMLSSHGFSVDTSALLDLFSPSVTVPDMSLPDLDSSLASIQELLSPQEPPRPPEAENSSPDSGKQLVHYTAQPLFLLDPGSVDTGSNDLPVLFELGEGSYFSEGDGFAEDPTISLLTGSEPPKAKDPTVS
# Procedure, shortened: as §1
# SPIC = molecular target: T2, SPIC (Homo sapiens, UniProt Q8N5J4 1-248); settings: protein: recombinant; tags: N-terminal GST; dsDNA, one strand shown
# T2 sequence: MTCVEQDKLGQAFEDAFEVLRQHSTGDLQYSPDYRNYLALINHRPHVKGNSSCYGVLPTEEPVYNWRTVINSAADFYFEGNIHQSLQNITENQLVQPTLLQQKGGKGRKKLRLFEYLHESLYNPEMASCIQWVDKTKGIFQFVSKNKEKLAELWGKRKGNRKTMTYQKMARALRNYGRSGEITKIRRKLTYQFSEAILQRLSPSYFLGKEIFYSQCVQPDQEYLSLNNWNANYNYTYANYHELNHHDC
# Procedure, shortened: as §1
# ELF4 = ELF4 (Homo sapiens, UniProt Q99607 1-663); settings: protein: recombinant; tags: N-terminal GST; dsDNA, one strand shown
# Chain of ELF4 (Q99607 whole entry): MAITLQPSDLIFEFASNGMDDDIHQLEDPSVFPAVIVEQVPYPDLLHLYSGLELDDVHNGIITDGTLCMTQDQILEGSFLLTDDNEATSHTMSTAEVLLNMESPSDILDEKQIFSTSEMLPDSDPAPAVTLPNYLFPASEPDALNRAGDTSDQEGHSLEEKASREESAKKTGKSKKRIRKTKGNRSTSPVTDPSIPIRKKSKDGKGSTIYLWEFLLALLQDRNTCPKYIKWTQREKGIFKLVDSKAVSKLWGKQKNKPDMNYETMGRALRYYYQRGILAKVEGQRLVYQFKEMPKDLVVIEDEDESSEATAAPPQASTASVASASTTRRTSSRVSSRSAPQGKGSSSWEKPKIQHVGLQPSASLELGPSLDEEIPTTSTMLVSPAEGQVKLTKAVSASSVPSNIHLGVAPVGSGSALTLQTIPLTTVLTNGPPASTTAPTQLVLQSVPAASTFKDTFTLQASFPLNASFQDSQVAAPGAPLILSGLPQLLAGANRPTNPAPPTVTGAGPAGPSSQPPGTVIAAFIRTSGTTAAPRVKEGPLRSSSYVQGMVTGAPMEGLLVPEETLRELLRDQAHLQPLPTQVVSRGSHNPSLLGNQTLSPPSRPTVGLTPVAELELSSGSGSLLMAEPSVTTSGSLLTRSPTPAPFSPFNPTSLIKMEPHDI
# Procedure, shortened: as §1
# ELK4 = molecular target: T3, ELK4 (Homo sapiens, UniProt P28324-2 1-405); settings: protein: recombinant; tags: N-terminal GST; dsDNA, one strand shown
# T3 sequence: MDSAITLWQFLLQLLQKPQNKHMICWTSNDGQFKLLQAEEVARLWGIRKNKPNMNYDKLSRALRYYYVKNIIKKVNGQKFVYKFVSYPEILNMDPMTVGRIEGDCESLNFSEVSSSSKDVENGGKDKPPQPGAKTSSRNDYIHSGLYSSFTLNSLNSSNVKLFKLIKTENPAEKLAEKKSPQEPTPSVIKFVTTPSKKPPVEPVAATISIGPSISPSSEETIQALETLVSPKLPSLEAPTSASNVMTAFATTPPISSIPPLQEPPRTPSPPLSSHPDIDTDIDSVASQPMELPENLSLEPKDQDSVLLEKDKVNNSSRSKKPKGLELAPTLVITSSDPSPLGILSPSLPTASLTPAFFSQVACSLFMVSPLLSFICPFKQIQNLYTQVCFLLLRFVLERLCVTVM
# Procedure, shortened: as §1
# ETV2 = molecular target: T4, ETV2 (Homo sapiens, UniProt O00321 1-342); settings: protein: recombinant; tags: N-terminal GST; dsDNA, one strand shown
# T4 sequence: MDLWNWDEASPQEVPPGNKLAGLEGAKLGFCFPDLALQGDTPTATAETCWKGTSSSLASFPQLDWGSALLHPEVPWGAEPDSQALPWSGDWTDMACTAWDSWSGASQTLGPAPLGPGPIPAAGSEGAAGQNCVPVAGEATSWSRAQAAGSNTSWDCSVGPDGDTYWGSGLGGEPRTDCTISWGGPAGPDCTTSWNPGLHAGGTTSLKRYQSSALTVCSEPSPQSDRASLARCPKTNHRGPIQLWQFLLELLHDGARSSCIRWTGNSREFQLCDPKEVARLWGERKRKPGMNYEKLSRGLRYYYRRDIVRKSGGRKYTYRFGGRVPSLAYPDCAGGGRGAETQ
# Procedure, shortened: as §1
# ELF3 = molecular target: T5, ELF3 (Homo sapiens, UniProt P78545 1-371); settings: protein: recombinant; tags: N-terminal GST; dsDNA, one strand shown
# T5 sequence: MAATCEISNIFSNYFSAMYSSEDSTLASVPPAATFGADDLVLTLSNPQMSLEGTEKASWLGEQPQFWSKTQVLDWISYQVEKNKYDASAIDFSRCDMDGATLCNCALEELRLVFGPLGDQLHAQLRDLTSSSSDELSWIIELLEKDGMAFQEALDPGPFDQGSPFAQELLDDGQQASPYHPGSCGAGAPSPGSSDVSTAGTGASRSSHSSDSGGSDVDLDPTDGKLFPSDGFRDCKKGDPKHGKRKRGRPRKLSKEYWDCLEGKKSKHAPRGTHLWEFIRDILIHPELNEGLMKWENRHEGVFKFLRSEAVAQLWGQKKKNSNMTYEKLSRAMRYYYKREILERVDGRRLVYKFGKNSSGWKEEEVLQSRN
# Procedure, shortened: as §1
# CRX = CRX (Homo sapiens, UniProt O43186 1-299); settings: protein: recombinant; tags: N-terminal GST; dsDNA, one strand shown
# Chain of CRX (O43186 whole entry): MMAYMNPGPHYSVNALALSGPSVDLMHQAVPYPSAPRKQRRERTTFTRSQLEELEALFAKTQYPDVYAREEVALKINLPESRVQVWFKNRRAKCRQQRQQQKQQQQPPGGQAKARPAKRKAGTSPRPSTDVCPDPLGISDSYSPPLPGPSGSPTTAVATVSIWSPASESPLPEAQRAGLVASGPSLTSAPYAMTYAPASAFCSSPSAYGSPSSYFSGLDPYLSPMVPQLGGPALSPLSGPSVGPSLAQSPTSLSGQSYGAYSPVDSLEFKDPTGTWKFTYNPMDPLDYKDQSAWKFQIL
# Procedure, shortened: as §1
# ETV1 = ETV1 (Homo sapiens, UniProt P50549 1-477); settings: protein: recombinant; tags: N-terminal GST; dsDNA, one strand shown
# Chain of ETV1 (P50549 whole entry): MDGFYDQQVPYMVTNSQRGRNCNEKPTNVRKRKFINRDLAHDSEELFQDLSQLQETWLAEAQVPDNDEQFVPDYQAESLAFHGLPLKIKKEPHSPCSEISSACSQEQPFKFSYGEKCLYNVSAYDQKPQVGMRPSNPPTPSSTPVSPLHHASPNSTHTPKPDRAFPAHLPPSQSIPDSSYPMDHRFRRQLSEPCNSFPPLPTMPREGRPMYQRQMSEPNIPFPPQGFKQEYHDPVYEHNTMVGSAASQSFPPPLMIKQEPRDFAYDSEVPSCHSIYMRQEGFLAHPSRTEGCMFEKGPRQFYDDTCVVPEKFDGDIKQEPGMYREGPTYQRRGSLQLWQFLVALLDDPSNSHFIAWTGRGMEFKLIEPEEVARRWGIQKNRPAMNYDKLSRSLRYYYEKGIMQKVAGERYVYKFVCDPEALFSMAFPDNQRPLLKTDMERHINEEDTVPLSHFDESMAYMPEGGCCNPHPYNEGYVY
# Procedure, shortened: as §1
sequence,measurement,setting,value
AATCTC,binding signal,FEV,"1.23 fold enrichment (6-mer frequency, TF over GST control)"
same,binding signal,ETV5,"1.37 fold enrichment (6-mer frequency, TF over GST control)"
same,binding signal,HSF1,"2.13 fold enrichment (6-mer frequency, TF over GST control)"
same,binding signal,SPIC,"1.13 fold enrichment (6-mer frequency, TF over GST control)"
same,binding signal,ELF4,"1.25 fold enrichment (6-mer frequency, TF over GST control)"
same,binding signal,ELK4,"1.22 fold enrichment (6-mer frequency, TF over GST control)"
same,binding signal,ETV2,"1.26 fold enrichment (6-mer frequency, TF over GST control)"
same,binding signal,ELF3,"1.27 fold enrichment (6-mer frequency, TF over GST control)"
same,binding signal,CRX,"2.5 fold enrichment (6-mer frequency, TF over GST control)"
same,binding signal,ETV1,"1.34 fold enrichment (6-mer frequency, TF over GST control)"
